The source of these data is PubChem BioAssay AID651813 (National Center for Advancing Translational Sciences (NCATS), 2012).

Among all 2,100 compounds or so, about 1,100 (52%) were called active. Roughly 27% stayed inconclusive and do not appear here. So high a share suggests a set chosen from earlier hits. This is one part of the list. Unmarked numbers belong to inactive results. Calls follow the shape of the dose curve; as a rule, active = well fitted inhibition curve with a large enough effect; inconclusive = small, poorly fitted or top-dose-only effect; inactive = no such curve, though single readings can be large or run the other way.
Potency is read from the fitted curve at half-maximal effect.

Sequence of DNA dC->dU-editing enzyme APOBEC-3G (Homo sapiens) (Q9HC16 whole entry, looked up): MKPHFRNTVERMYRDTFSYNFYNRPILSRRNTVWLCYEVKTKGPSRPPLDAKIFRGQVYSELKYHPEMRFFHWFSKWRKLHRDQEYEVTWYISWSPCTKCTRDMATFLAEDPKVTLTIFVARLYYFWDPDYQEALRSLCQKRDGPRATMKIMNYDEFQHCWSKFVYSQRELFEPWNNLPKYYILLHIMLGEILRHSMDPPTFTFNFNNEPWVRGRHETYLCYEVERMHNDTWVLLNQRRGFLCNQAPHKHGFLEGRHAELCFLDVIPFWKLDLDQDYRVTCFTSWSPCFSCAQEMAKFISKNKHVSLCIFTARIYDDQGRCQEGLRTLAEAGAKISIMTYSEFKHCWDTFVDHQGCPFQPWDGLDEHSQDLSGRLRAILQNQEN

The assay concerns the target DNA dC->dU-editing enzyme APOBEC-3G (Homo sapiens) (UniProt Q9HC16). As to the kind of experiment: qHTS for inhibitors of Vif-A3G interactions: Cherry picks counterscreen.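 Also: hits raise yellow fluorescence by blocking Vif-driven A3G-eYFP degradation; nearly all actives have a fitted effect of over 70% in size.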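 As to max response: max response given as percent of control signal.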 The conditions noted are these: HeLa A3G-eYFP + Vif (tagged APOBEC3G with the HIV-1 protein that degrades it), eYFP fluorescence, 24 h. The essentials: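 HeLa cells stably expressing A3G-eYFP and Vif were treated for 24 h at 37 deg C with compounds at several concentrations; yellow fluorescence (Ex 488 nm, Em 500-530 nm) read by Acumen Explorer, MG132 as positive control.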
Background: Quantitative high-throughput screening tests each substance at several concentrations.
For the compound `CCOc1ccc(-c2cc(C(=O)NCCc3ccc(OC)c(OC)c3)c3c(-c4ccc(F)cc4)[nH]nc3n2)cc1`, the max response is -21%. For `CCOC(=O)c1c(-c2ccc(OC)cc2)csc1/N=C/C1C(=O)CCCC1=O`, the max response was -18.7%.

As to `CCN(Cc1ccccc1)c1ccc(/C=C/c2nccc3ccccc23)cc1`, the Potency was 13 µM (active). On the same count and under the same terms, the result for `COc1ccccc1NS(=O)(=O)c1cc([N+](=O)[O-])ccc1N/N=C/c1sc(N2CCOCC2)nc1-c1ccccc1` reads 0.58 µM (active). In the case of `O=[N+]([O-])c1ccc(N/N=C\c2cccn2-c2ccccc2)nc1`, the Potency is 15.8 µM (active). With `O=C(NC(=S)N1CCc2ccccc21)c1ccco1`, the max response is 4.59%. In the case of `O=C(O)c1ccc(N/N=C/C(Br)=C/c2ccccc2)cc1`, the max response was 24.8%. Consider `Cc1oc(C)c2c(=O)ccc3c(c12)OC(N)=C(C#N)C3c1ccc(F)cc1` (centres undefined), for which the max response was 44.8%.

As for `CN(C)c1ccc(/C=C2\SC(N3CCCCC3)=NC2=O)cc1`, the Potency is 20.6 µM (active). With `CC(C)OC(=O)c1cc(C(=O)c2cc(F)ccc2O)coc1=N`, the Potency is 20.6 µM (active). On to `Cc1ccc(O)c(Nc2c3ccccc3nc3ccccc23)c1`, for which the max response was 10.9%. Still for that read-out and setting: then `O=C(Nc1ccc(Cl)cn1)c1cccc(S(=O)(=O)N2CCCCCC2)c1`, with 1.56%. In the case of `C[C@H]1CN([C@@H](C)CO)C(=O)Cc2cc(NC(=O)CCC(F)(F)F)ccc2O[C@H]1CN(C)S(=O)(=O)c1ccc(F)cc1`, the Potency is 7.9 µM (active). In the case of `CN(C)c1ccc(/C=C2\NC(=S)N(Cc3ccccc3)C2=O)cc1`, the Potency is 2.5 µM (active). Same read-out and setting: the result for `Cc1ccc(/C=N/NC(=O)c2cc(C)oc2C)cc1` reads 9.94 µM (active). With `CCOc1ccc(C(=O)C(CCC(CN(C)C)C(=O)c2ccc(OCC)cc2)CN(C)C)cc1` (centres undefined), the max response is -24.5%. Regarding `CN(C)S(=O)(=O)c1ccc(N2CCCC2)c(C(=O)N2CCN(S(=O)(=O)c3ccc(F)c(F)c3)CC2)c1`, the max response was 9.68%. Turning to `Cc1ccc(-c2nc(-c3cc4cccc(OCc5cccc(F)c5)c4oc3=O)no2)cc1`, the Potency was 23.1 µM (active). Still for that read-out and setting: the result for `COc1ccc(NC(=O)C2(C)Cc3c(-c4ccc5c(c4)OCO5)ccnc3O2)cn1` (centres undefined) reads 7.04 µM (active).

With `Cc1cccc(CSc2cccc3cccnc23)c1`, the max response was -11.2%. In the case of `COc1cc(/C=C2/SC(=S)N(CC3CCCO3)C2=O)ccc1O` (centres undefined), the Potency is 16.4 µM (active). In the case of `COc1ccccc1N1CCN(c2ncnc3c2oc2ccccc23)CC1`, the Potency is 3.14 µM (active). The same measure, in the same setting: the result for `COc1ccc(N=Cc2sc(O)c3ccccc23)cc1` reads 3.96 µM (active).

Consider `Fc1ccc2nc3[nH]c4ccccc4c3nc2c1`, for which the Potency was 0.396 µM (active). On to `CCN(CC)C(=O)c1ccc(/C=C/c2c[nH]c3ccccc23)[n+](C)c1`, for which the Potency was 20.6 µM (active). Still for that read-out and setting: then `Cc1ccc(C(=O)N/C(=C/c2ccc(-c3ccc([N+](=O)[O-])cc3)o2)C(=O)NCCCN(C)C)cc1`, with 15.8 µM (active). On the same count and under the same terms, then `N#CCSc1ccccc1NC(=O)CN1C(=O)C2CC=CCC2C1=O` (centres undefined), with 11.2 µM (active). Take `C=CCSc1nc2ccccc2n1C(=O)/C=C/c1cc(OC)c(OC)c(OC)c1`: the Potency was 8.86 µM (active).

Regarding `Cc1ccc(F)c(S(=O)(=O)NC(=O)C2(C)CCN2C(=O)Cc2ccc(Cl)cc2Cl)c1` (centres undefined), the max response is 13%. In the case of `CCOC(=O)N1CCN(C(=O)c2ccccc2-c2ccccc2)CC1`, the Potency is 5.59 µM (active). On the same count and under the same terms, the result for `O=C(CN1C(=O)CSc2ncccc21)Nc1cccc(Cl)c1` reads 23.1 µM (active); that for `O=C(NCc1ccccc1)C(=O)NCC1COc2ccccc2O1` (centres undefined), 12.5 µM (active).

With `Cc1ccc(C(=O)Nc2sc(Cc3ccc4c(c3)OCO4)c(C)c2C(N)=O)cc1`, the Potency is 18.4 µM (active). Same read-out and setting: the result for `Cc1ccc2nc(/C(C#N)=C/c3ccc(-c4ccc(F)cc4F)o3)[nH]c2c1` reads 1.64 µM (active); that for `COc1cccc(C(=O)Nc2ccc(N3CCCC3)cc2)c1`, 5.59 µM (active); that for `O=C1c2ccccc2C(=O)c2c(/C=C/N3CCCCC3)ccnc21`, 23.1 µM (active). On the same count and under the same terms, the result for `COc1cccc(Cn2c(-c3nonc3N)nc3ccccc32)c1` reads 1.25 µM (active); that for `CC(C)n1cc(/C=C2\NC(=O)N(c3cccc(Cl)c3)C2=O)c2ccccc21`, 14 µM (active); that for `CCOc1ccc(NC(=O)N2CC=C(c3c[nH]c4ccccc34)CC2)cc1`, 18.4 µM (active). For the compound `COc1ccc2nc3ccccc3nc2c1NC(=O)c1ccc(Br)cc1`, the Potency is 14.6 µM (active).

With `COc1cc(/C=N/Nc2ccc(Cl)nn2)cc(OC)c1O`, the max response is -0.979%. The same measure, in the same setting: the result for `CN1/C(=C\C=C2/SC(=S)N(CC(=O)O)C2=O)C(C)(C)c2ccccc21` reads 52.2%. With `COc1ccc2c(C)cc(SCC(=O)N(C)C3CCS(=O)(=O)C3)nc2c1` (centres undefined), the Potency was 20.6 µM (active). Same read-out and setting: then `COc1ccc(-c2cnc3c(NC=O)cc(-c4cc(OC)c(OC)c(OC)c4)cn23)cc1OC`, with 12.5 µM (active); and `CN(C)C=Nc1c(Br)cc(Br)c2nonc12`, with 4.61 µM (active). Still for that read-out and setting: then `COc1ccc(-c2n[nH]c3c2CN(C(=O)c2ccc(OC)c(OC)c2)CC3)cc1`, with 9.94 µM (active). On the same count and under the same terms, the result for `N#CC(=Cc1ccccn1)c1nc(-c2ccc(Cl)cc2)cs1` reads 6.27 µM (active); that for `CCOc1ccccc1C1CC(=O)NC2=C1C(=O)CCC2` (centres undefined), 12.5 µM (active). For `O=C(N/N=C/c1ccc([N+](=O)[O-])o1)c1cn2ccc3ccccc3c2n1`, the max response is 3.73%. Regarding `O=[N+]([O-])c1ccc(C2=NN(c3ccccc3)C(c3ccco3)C2)cc1` (centres undefined), the Potency was 0.498 µM (active). Still for that read-out and setting: then `CCOCCC(=O)Nc1ccc2c(c1)c(=O)n(C)n2C/C=C/c1ccccc1`, with 11.2 µM (active); and `COc1ccc(/C=N/NC(=O)c2cccnc2)cc1CSc1ccccn1`, with 5.59 µM (active). As for `CCS(=O)(=O)N1N=C(c2cccc(NS(C)(=O)=O)c2)CC1c1ccc(C)cc1` (centres undefined), the Potency is 23.1 µM (active).

For `COCCN1C(=O)/C(=C/c2ccc(N3CCCC3)cc2C)SC1=S`, the Potency was 4.11 µM (active). On the same count and under the same terms, the result for `COc1ccc(NC(=O)c2sc3nc(-c4ccc(OC)cc4)cc(C(F)(F)F)c3c2N)cc1` reads 1.3 µM (active). For the compound `S=C(NC1CCCCC1)N(CCc1ccccc1)CCc1ccccc1`, the max response is -10.7%. For `Cc1ccc(-c2ccc(/C=N/NC(N)=S)o2)cc1`, the max response is -14.5%.

`Cc1ccc2nc(SCC(=O)Nc3ccc4sc(C)nc4c3)c(C#N)cc2c1`: the Potency is 18.4 µM (active). The same measure, in the same setting: the result for `CN(C)c1ccc(/C=C(\C#N)c2nc3ccccc3c(=O)[nH]2)cc1` reads 0.411 µM (active); that for `CCc1ccc(C2=NN(S(C)(=O)=O)C(c3cccs3)C2)cc1` (centres undefined), 14 µM (active); that for `COc1ccc(OC)c(C2CC(=O)c3c([nH]c(C(=O)OCC4CCCO4)c3C)C2)c1` (centres undefined), 5.59 µM (active). Still for that read-out and setting: then `Fc1ccc(-c2cnn3c(-c4cccs4)ccnc23)cc1`, with 5.59 µM (active).

`COc1cnc(-c2ccccn2)nc1Oc1ccc(F)cc1F`: the max response was -4.73%. Take `CCN(CC)c1ccc2cc(-c3nc4sc5c(c4c(=O)[nH]3)CCC(C(C)(C)C)C5)c(=O)oc2c1` (centres undefined): the max response was 48%. For the compound `Nc1cccc(CCc2nc3cc4ccccc4cc3[nH]2)c1`, the Potency was 4.98 µM (active).

`CCN(CC)c1ccc2cc(C(N)=O)c(=N)oc2c1`: the max response is 60.6%. The same measure, in the same setting: the result for `Cc1cccc(-n2c(N)c(-c3nc4ccccc4n3C)c3nc4ccccc4nc32)c1` reads -1.87%. `Cc1ccc(N2C(=O)[C@@H]3[C@H](C2=O)[C@H]2C=C(C(=O)c4ccccc4)C=CN2[C@@H]3C(=O)c2ccc(Cl)cc2)cc1`: the max response was -6.73%.

For the compound `CN1C(=O)N(C)c2ccc(C=O)c3cccc1c23`, the max response is 1.02%. On the same count and under the same terms, the result for `C=CCN1C(=O)c2ccc(C(=O)N(CC(C)C)c3c(N)n(CCCC)c(=O)[nH]c3=O)cc2C1=O` reads 1.27%. For the compound `CCOc1ccc(C(C)=O)cc1COc1cccnc1[N+](=O)[O-]`, the Potency was 12.5 µM (active). In the case of `CC1(C(=O)NCc2ccc(F)c(F)c2)Cc2c(-c3cccc(C(N)=O)c3)ccnc2O1` (centres undefined), the Potency is 17.7 µM (active). On the same count and under the same terms, the result for `CC(=O)Nc1ccc(C2=CC(=O)C[C@H](c3ccc(Cl)cc3)C2)cc1` reads 18.4 µM (active); that for `COc1cc(OC)cc(C(=O)N2CC(=O)Nc3ccccc32)c1`, 3.53 µM (active). Still for that read-out and setting: then `Cc1ccc(NC(=O)c2ccc(NCC3CCCO3)c([N+](=O)[O-])c2)cc1Cl` (centres undefined), with 20.6 µM (active).

As for `CCOC(=O)N1C/C(=C\c2ccccc2)C(=O)/C(=C/c2ccccc2)C1`, the Potency was 8.86 µM (active). Regarding `COc1cc2c3nnc(-c4ccc(F)cc4)c-3cn(Cc3ccc(C)cc3)c2cc1OC`, the Potency is 9.94 µM (active).

As for `Cc1cc([N+](=O)[O-])ccc1-c1ccc(/C=N/NC(=O)c2ccc(Br)o2)o1`, the Potency was 20.6 µM (active).

For `NC(=O)CSc1nc2c(sc3ccccc32)c(=O)n1CCCC(=O)NCC1CCCO1` (centres undefined), the max response was -5.1%. With `CCOC(=O)N1CCc2c(sc3c2C(=O)NC(c2ccc(N(C)C)cc2)N3)C1` (centres undefined), the Potency was 4.11 µM (active). As for `O=C(O)c1ccccc1/C=N/Nc1ccc(S(=O)(=O)N2CCOCC2)cc1[N+](=O)[O-]`, the max response was -0.239%. In the case of `C/C(=N/NC(N)=S)c1ccc(Br)s1`, the max response was 13.4%. On to `CCN(CC)c1cc(C)c(/C=C/c2ccnc3ccccc23)cc1C`, for which the Potency was 16.4 µM (active). Still for that read-out and setting: then `CCN(CC)c1ccc(/C=c2/sc3nnc(-c4ccccc4C)n3c2=O)cc1`, with 23.1 µM (active); and `Cc1nc(-c2ccc(Cl)cc2)sc1C(=O)NN`, with 15.8 µM (active); and `CN(Cc1cnn(Cc2ccccc2)c1)C(=O)c1cccc(S(=O)(=O)N2CCOCC2)c1`, with 11.2 µM (active). On the same count and under the same terms, then `COc1ccc2nc(SCC(=O)N3CC(=O)Nc4ccccc43)c(C#N)cc2c1`, with 18.4 µM (active); and `COc1cc(OC)c(OC)cc1/C=C1\Oc2cc(OCC(=O)N3Cc4ccccc4C[C@H]3C(=O)O)ccc2C1=O`, with 2.06 µM (active). On the same count and under the same terms, then `O=C(C[n+]1cccc2cc(Cl)ccc21)c1ccc2ccccc2c1`, with 23.1 µM (active).
